Source: PubChem BioAssay (NCI)
The panel holds about 83,000 compounds, 20% with a hit somewhere; the sample as a whole holds those more often.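 A percent growth of 40 corresponds to 60% growth inhibition; 0 means no net growth; -100 means all cells died. Active threshold: below 10.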 Unmarked numbers belong to inactive results. Calls of active or inactive are those of the source.

Test system: HL-60(TB) leukemia
Assay: NCI-60 one-dose screen, 48 h (100 = growth as untreated, 0 = no growth, -100 = all killed)
Conditions: 10 µM unless noted

Compound | growth
O=C(N=C1C(=O)C2(CCCCC2)C2(N=C(c3ccccc3)OC2=O)C12CCCCC2)c1ccccc1 (centres undefined) | 71.8%
C=C(c1ccc(C(=O)NCCCn2ccnc2)cc1)c1cc2c(cc1C)C(C)(C)CCC2(C)C | -47.5% (active)
C/C(=N\NC(=S)N1CC2CCC(CC2)C1)c1ccccn1 | -22.4% (active)
COc1ccccc1NC(=O)n1c(=O)cc(C)c2ccc(O)cc21 | 105%
CCN(CC)CCOC(=O)c1cc(OCc2ccccc2)c(OCc2ccccc2)c(OCc2ccccc2)c1 | 59.6%
C=C(CNCCO)[C@@H]1CC[C@]2(CO)CC[C@]3(C)[C@H](CC[C@@H]4[C@@]5(C)CCC(NCCO)C(C)(C)[C@@H]5CC[C@]43C)[C@@H]12 (some centres undefined) | 66.2%
COc1cc(/C=C/c2cc(/C=C/c3ccc(O)c(OC)c3)n(-c3ccc(Cl)cc3)c(=O)n2)ccc1O | 92.6%
Cc1cn([C@]2(CF)O[C@H](CO)C2C)c(=O)[nH]c1=O (some centres undefined) | 105%
C#CC(C(C)C)N(CCO)CCCC (centres undefined) | 108%
O=C1C=C(Nc2cccc(Br)c2)c2ccccc2C1=O | 71.8%
O=C(O)c1cccc(-n2ncc(Cl)c(Cl)c2=O)c1 | 107%
c1cc2c(ccc3[nH]c(-c4ccc5[nH]ncc5c4)c4c(c32)CCCC4)n1 | 9.65% (active)
CN(C)c1ccc2c(N(C)C)cc(N(C)C)nc2c1 | 92.1%
CSc1ncccc1C(=O)OCC(=O)Nc1oc(C)c2c(C)n[nH]c(=O)c12 | 98.2%
c1cc(C2CCCCC2)ccc1-c1cnc2nonc2n1 | -27.3% (active)
O=C(/C=C/c1cn(-c2ccccc2)nc1-c1ccccc1)OCc1cn(-c2cccc([N+](=O)[O-])c2)nn1 | 93%
CCN1C(=O)N(CC)C2Nn3c(s/c(=C\c4ccc([N+](=O)[O-])cc4)c3=O)=NC21 (centres undefined) | 87%

Compound | growth
C#C[C@@]1(O)[C@@H](CO)O[C@@H](n2cc(C(F)(F)F)c3c(N)ncnc32)[C@@H]1O | -37.6% (active)
Cc1ccc(Oc2nc3ccccc3cc2-c2nnc(Cn3c(COc4ccccc4)nc4ccccc43)o2)cc1 | -18.2% (active)
Cc1ccc(S(=O)(=O)n2cc(CNc3ccc(N4CCOCC4=O)cc3)c3ccccc32)cc1 | 66.7%
Cc1cc(SC#N)ncn1 | 102%
CCOc1ccc(C2N(c3cc(OC)c(OC)c(OC)c3)C(=O)C2(F)F)cc1 (centres undefined) | -16% (active)
C=C1C(=O)O[C@H]2[C@H]1CC/C(C=Nc1c(N)cc(C(F)(F)F)cc1C(F)(F)F)=C\CC[C@@]1(C)O[C@@H]21 | -24.9% (active)
CCOC(=O)Cn1c(=O)c2c(c3ccccc3n2C)n2nnc(-c3ccccc3)c12 | 109%
O=C(NNC(=O)c1ccc(NC(=O)c2ccccn2)cc1)Nc1ccc([N+](=O)[O-])cc1 | 97.9%
CC(=O)CC(=O)SC1=NCCS1 | 107%
CNC(=O)OC1C(O[C@H]2C[C@H]3[C@@H]4CC=C5C[C@@H](O)CC[C@]5(C)[C@H]4CC[C@]3(C)[C@H]2[C@H](C)C(=O)CCC(C)C)OCC(O)C1OC1OCC(O)C(O)C1OC(=O)c1ccc(OC)cc1 (some centres undefined) | -12.1% (active)
CO[C@H]1/C=C/O[C@@]2(C)Oc3c(C)c(O)c4c(O)c(c5c(nc6cc(C)ccn65)c4c3C2=O)NC(=O)/C(C)=C\C=C\[C@H](C)[C@H](O)[C@@H](C)C(O)[C@@H](C)[C@H](OC(C)=O)[C@@H]1C (some centres undefined) | 102%
Clc1ccc(-c2nc(-c3cccs3)cn3ccnc23)cc1 | 98.8%
COc1ccc2c(c1)c(-c1nc(-c3c[nH]c4ncccc34)cs1)cn2CCCN1CCOCC1 | 17.4%
C=C(C)[C@@H]1CCC[C@]2(C(=O)N3CCN(C)CC3)CC[C@]3(C)[C@@H](CC[C@@H]4[C@@]5(C)CC/C(=N\NC(=O)c6ccncc6)C(C)(C)[C@@H]5CC[C@]43C)[C@@H]12 | 82.8%
CC(=O)[C@@]1(O)CC[C@H]2[C@@H]3CC[C@@H]4CC(=O)CC[C@]4(C)[C@H]3[C@@H](O)C[C@@]21C | 102%
CCCCCCCCC(=O)OCCCC(CCC(CCC1CCCO1)OC(=O)CCCCCCCC)OC(=O)CCCCCCCC (centres undefined) | 89%
COC(=O)/C(CCC=C(C)C)=C1\[C@@H](OC(C)=O)C[C@@]2(C)[C@H]1CC(=O)[C@H]1[C@@]3(C)CC[C@H](NCc4ccccc4)[C@@H](C)[C@@H]3CC[C@@]12C | 84.7%
